Several values for one entry are separate records, joined by “and”; a condition that tells them apart may be missing. Equal values may be shown once. Inconclusive results are not listed. Unmarked numbers belong to inactive results. Activity calls are given as the source filed them. Calls come from the whole dose curve; as a rule, active = well fitted inhibition curve with a large enough effect; inconclusive = small, poorly fitted or top-dose-only effect; inactive = flat fitted curve, though single readings scatter.

The experiment has as its target Dual specificity tyrosine-phosphorylation-regulated kinase 1A (Homo sapiens) (UniProt Q13627). Nature of the experiment: Assay for Inhibitors of Dual-Specificity Tyrosine-(Y)-Phosphorylation Regulated Kinase 1A (Kinase-Glo assay): round 2 SAR. As to conditions: recombinant DYRK1A, Kinase-Glo ATP depletion luminescence; series mostly up to 76.9 µM; activity, negative = inhibition: at the top concentration. An excerpt:
NIH Molecular Libraries Probe Production Centers Network [MLPCN] NIH Chemical Genomics Center [NCGC] MLPCN Grant: 1R03MH084827-01 PI Name: Tom Misteli NCGC Assay Overview: The CMGC group of protein kinases which includes CDK-like kinases (Clk) and Dyks are essential kinases found in all eukaryotes. Clks have been implicated to play a role in the regulation of alternative splicing; while Dyrks, in particular over expression of Dyrk1A, has been linked to diseases as Down syndrome (DS; OMIM 190685) and Alzheimer disease (AD; OMIM 104300). Among the members of the CMGC group, the Clks and the Dyrks are very closely related therefore to determine validity and selectivity of an active compound observed in the CLK4 qHTS screen (AID:1770), a bioluminescent counter-screen against Dyrk1A was developed. In addition, potent and selective compounds against Dyrk1A were identified to further assess the role of this enzyme in DS and AD. Dyrk1A (Invitrogen, cat # PV3785) was assayed using ATP and DYRKtide (AnaSpec, cat# 62698) as substrates. Promega Kinase-Glo (cat# V6712) technology was used to detect the residual ATP following kinetic reaction. The Kinase-Glo Plus contains Ultra-Glo [5] luciferase and D-luciferin which generates a bioluminescence signal from the remaining ATP. No enzyme and harmine (Sigma, cat # 286044-1G), a compound shown to inhibit Dyrks were used as a positive control; while DMSO treatment was used as a negative control.
NCGC Assay Protocol Summary: Two uL/well of substrate solution (8uM Dyrktide, 2uM ATP, 25mM Tris-HCl pH 7.5, 10mM MgCl2 , 0.5mM EGTA, 5mM cystein, 0.01% Triton X-100 final concentration) was dispensed into 1536-well assay plates (Greiner, solid white, medium-binding plates) with Aurora Discovery BioRAPTR Flying Reagent Dispenser (FRD, Beckton-Dickenson). Compound solution (23 nL) was transferred to the assay plate using Kalypsys pin tool equipped with a 1536-pin tool. One uL/well enzyme solution (5nM Dyrk1A, 25mM Tris-HCl pH7.5, 10mM MgCl2, 0.5mM EGTA, 5mM cystein, 0.01% Triton X-100 final concentration) was then added using FRD yielding a total kinase reaction volume of 3uL/well. After 2 hours of room temperature incubation, 3uL Kinase-Glo detection reagent was added for a final assay volume of 6uL/well. The plates were spun for 30 seconds (1000 rpm) and incubated at ambient temperature for 2 minutes followed by a luminescence read using Perkin Elmer ViewLux plate reader at 3 seconds exposure time and 2x binning.
A general note: Kinase-Glo measures the ATP left after a reaction by luminescence.
Take `Cc1csc(CNc2ncnc3ccc(-c4ccc5c(c4)OCCO5)cc23)c1`: the Potency was 1.64 µM (active). `Cc1csc(CNc2ncnc3ccc(-c4ccc(C(=O)O)o4)cc23)n1`: the Potency is 14.6 µM (active). As for `CN(CC(=O)O)c1ncnc2ccc(-c3ccc4c(c3)OCO4)cc12`, the Potency was 8.23 µM (active). Still for that read-out and setting: as for `Cc1nc(CCNc2ncnc3ccc(-c4ccc5c(c4)OCO5)cc23)cs1`, the figure is 0.26 µM (active).

`Clc1ccccc1-c1ccc2ncnc(NCc3ccc4c(c3)OCO4)c2c1`: the “activity, negative = inhibition” value was -14.5%. Same read-out and setting: as for `COc1cccc(Nc2ncc3nc(-c4cn(C)c5ccccc45)c(=O)n(CCC#N)c3n2)c1`, the figure is -13.8%. In the case of `Fc1cccc(CNc2ncnc3ccc(-c4ccccc4Cl)cc23)c1`, the Potency was 16.4 µM (active). For the compound `Cc1csc(CNc2ncnc3cc(-c4ccc5c(c4)OCO5)ccc23)n1`, the Potency is 29.2 µM (active). Consider `Clc1cccc(-c2ccc3ncnc(NCc4cccs4)c3c2)c1`, for which the Potency was 13 µM (active). On the same count and under the same terms, as for `CN(CCc1ccco1)c1ncnc2ccc(-c3ccc4c(c3)OCO4)cc12`, the figure is 0.292 µM (active); as for `CCNC(=O)c1ccc(-c2ccc3ncnc(NCc4nccs4)c3c2)o1`, 10.4 µM (active).

`Cc1ccc(CNc2ncnc3ccc(-c4ccc(C(=O)O)o4)cc23)o1`: the Potency was 10.4 µM (active). Still for that read-out and setting: as for `Clc1cccc(-c2ccc3ncnc(NCc4cccnc4)c3c2)c1`, the figure is 18.4 µM (active). For the compound `Cn1ccc2cc(-c3ccc4ncnc(NCc5ccc6c(c5)OCO6)c4c3)ccc21`, the “activity, negative = inhibition” value was -10.9%. For the compound `Cc1cccc(CNc2ncnc3ccc(-c4ccc5c(c4)OCO5)cc23)c1`, the Potency was 1.04 µM (active). As for `Cn1cncc1CNc1ncnc2ccc(-c3ccc4c(c3)OCO4)cc12`, the Potency is 0.463 µM (active). Still for that read-out and setting: as for `COc1cccc(-c2ccc3ncnc(NCc4cccc(C)c4)c3c2)c1`, the figure is 8.23 µM (active); as for `Fc1cccc(CNc2ncnc3ccc(-c4ccc5c(c4)OCO5)cc23)c1`, 0.463 µM (active); as for `Cc1csc(CNc2ncnc3ccc(-c4ccc5c(c4)OCO5)cc23)n1`, 0.207 µM (active). As to `CN(C)CCCNc1ncnc2ccc(-c3ccc4c(c3)OCO4)cc12`, the Potency was 8.23 µM (active). Still for that read-out and setting: as for `Cc1ccc(CNc2ncnc3cc(-c4ccc5c(c4)OCO5)ccc23)o1`, the figure is 23.2 µM (active); as for `Cc1ccc(CN(C)c2ncnc3ccc(-c4ccc(CO)o4)cc23)o1`, 0.823 µM (active). In the case of `c1csc(CNc2ncnc3cc(-c4ccc5c(c4)OCO5)ccc23)c1`, the Potency was 26 µM (active). Take `c1csc(CNc2ncnc3ccc(-c4ccc5c(c4)OCO5)cc23)c1`: the Potency is 0.184 µM (active). The same measure, in the same setting: as for `Cc1cccc(-c2ccc3ncnc(NCc4cccc(F)c4)c3c2)c1`, the figure is 13 µM (active). As to `CN1CCN(c2ncc3nc(-c4cn(C)c5ccccc45)c(=O)n(Cc4cccs4)c3n2)CC1`, the “activity, negative = inhibition” value is -6.07%. For `O=C(O)c1ccc(-c2ccc3ncnc(NCC4CCCO4)c3c2)o1` (centres undefined), the Potency is 23.2 µM (active).

`Cc1ccc(CNc2ncnc3ccc(-c4ccc([C@@H](C)O)o4)cc23)o1`: the Potency was 26 µM (active) and 16.4 µM (active) and 23.2 µM (active).

Regarding `Cn1ccc2cc(-c3ccc4ncnc(NCc5cccc(F)c5)c4c3)ccc21`, the “activity, negative = inhibition” value is -5.48%. As to `Cc1nc(C(C)N(C)c2ncnc3ccc(-c4ccc5c(c4)OCO5)cc23)cs1` (centres undefined), the Potency was 29.2 µM (active). On the same count and under the same terms, as for `c1nc(NCc2ccc3c(c2)OCO3)c2cc(-c3ccc4c(c3)OCCO4)ccc2n1`, the figure is 4.12 µM (active); as for `c1cncc(CNc2ncnc3ccc(-c4ccc5c(c4)OCCO5)cc23)c1`, 1.16 µM (active); as for `CCNC(=O)c1ccc(-c2ccc3ncnc(NCc4ccc(C)o4)c3c2)o1`, 9.23 µM (active).

As to `OCc1ccc(-c2ccc3ncnc(N4CCOCC4)c3c2)o1`, the Potency is 16.4 µM (active). With `Clc1ccccc1-c1ccc2ncnc(NCc3cccnc3)c2c1`, the Potency is 26 µM (active). Same read-out and setting: as for `CC(O)c1ccc(-c2ccc3ncnc(N4CCOCC4)c3c2)o1` (centres undefined), the figure is 23.2 µM (active); as for `Fc1cccc(CNc2ncnc3ccc(-c4cccnc4)cc23)c1`, 26 µM (active). With `Cc1csc(CNc2ncnc3ccc(-c4ccc(C(C)O)o4)cc23)n1` (centres undefined), the Potency was 26 µM (active). Turning to `CN(CC1CCCCC1)c1ncnc2ccc(-c3ccc4c(c3)OCO4)cc12`, the Potency was 0.26 µM (active).

(Values after PubChem BioAssay AID493206 (National Center for Advancing Translational Sciences (NCATS), 2011).)
